SARS PLpro yeast: SARS-CoV PLP inhibition in yeast | Potency, µM (highest dose often 32.9 µM), inactives show at the top dose activity, positive = growth rescue, hits mostly activators | 330,000 compounds, 0.19% hits | AID 485353 | S. cerevisiae expressing SARS-CoV PLpro, growth rescue; further: 0% is about no effect; nearly all actives have a fitted effect of over 55% in size
Pf growth 48h: inhibits P. falciparum growth in the first generation, 48 h; Potency, µM (titrated, usually from 28.7 µM), for inactives: top-dose activity change, negative = inhibition, actives largely listed as inhibitors; P. falciparum luciferase growth in erythrocytes, 48 h; 310,000 compounds, 5.9% hits; active means well fitted inhibition curve with a large enough effect; inconclusive means small, poorly fitted or top-dose-only effect, or another doubt; inactive means no such curve, though single readings can be large or run the other way; further: on the % scale 0 is the no-effect control and ±100 the full control effect
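Growth was read as firefly luciferase luminescence after a 48 h, 37 C, 5% CO2 exposure of compounds to reporter-bearing P. falciparum cultures (0.1% parasitemia, 2% hematocrit final) in Albumax-supplemented RPMI 1640.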
NS1 function inh: inhibitors of influenza NS1 protein function. Potency, µM (series often up to 46.1 µM), for the others: at the highest dose activity, positive = more growth. 270,000 compounds, 0.4% hits; further: actives are rising curves; nearly all actives have a fitted effect of over 50% in size
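In this qHTS, NS1 from influenza A is expressed in budding yeast, where it slows growth. Cells are switched from glucose to 2% galactose medium (pH 6.0, -URA), treated with compound, and growth recovery is read at OD600.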
Pf growth 96h: P. falciparum growth inhibition at 96 hours | Potency, µM (top dose mostly 28.7 µM), for inactives: at the top dose activity change, negative = inhibition, actives largely listed as inhibitors | AID 504834 | 320,000 compounds, 6.9% hits | P. falciparum luciferase reporter growth, 96 h; active means well fitted inhibition curve with a large enough effect; inconclusive means small, poorly fitted or top-dose-only effect, or another doubt; inactive means no such curve, though single readings can be large or run the other way; further: on the % scale 0 is the no-effect control and ±100 the full control effect
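Two-generation exposure (96 h) targets delayed-death phenotype. Reporter parasites carrying integrated firefly luciferase, in red cells at 2% hematocrit and 0.05% parasitemia final, kept at 37 C, 5% CO2; luminescence loss indicates inhibition.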
* hit, by the source's call; i = inactive; ? = inconclusive; . = no result given; [ ] = dose if it differs, or a comment. Compounds with a hit are over-represented: about 10% of the library has one in this group of screens. Unless noted, the call rests on the fitted dose curve. Potency means the concentration at half of the fitted maximal effect.

SMILES	SARS PLpro yeast	Pf growth 48h	NS1 function inh	Pf growth 96h
C=CCn1c(SCC(=O)Nc2ccc(F)cc2)nc2ccccc2c1=O	4%	?	-6%	5.2µM*
COc1cc(/C=N/NC(=O)COc2ccc([N+](=O)[O-])cc2)ccc1OCC(=O)N1CCOCC1	-1%	?	1%	49%
Cn1c(=O)c2c(ncn2CC2OCCO2)n(C)c1=O	0%	6%	0%	40%
CCOC(=O)CCCCC(=O)c1[nH]c(=O)[nH]c1Cn1ccnc1	2%	0.47µM*	?	.
Cc1cccc(COCC(Cc2ccccc2)N2CCN(C(=O)c3cccc(Cl)c3)CCC2=O)c1 (stereo unspecified)	10%	?	-20%	12µM*
COC(=O)c1[nH]c2ccc(C)cc2c1NC(=O)NC1CCCCC1	-1%	-23%	7%	.
O=[N+]([O-])c1cccnc1N1CCN(c2ccc(F)cc2)CC1	0%	i	.	85%
COC(=O)c1[nH]c2ccc(Br)cc2c1NC(=O)C(C)N1CCN(C2CCCCC2)CC1 (stereo unspecified)	8%	?	-14%	2.1µM*
Cc1cccc(Nc2nc(NCC3CCCO3)nc(N)c2[N+](=O)[O-])c1 (stereo unspecified)	1%	1%	-5%	?
Cc1c(Cc2ccccc2)c(=O)oc2c(CN(C)C)c(O)c(Cl)cc12	0%	-27%	-11%	26%
Cc1cc(C)c(NC(=O)Cn2cc3c(n2)CCCC3)c(C)c1	-1%	8%	-5%	5%
CCOc1ccccc1NC(=O)CCn1c(=O)oc2ccccc21	2%	13%	-16%	6.6µM*
O=C(c1ccc(Cl)c(Cl)c1)N1CCC(=O)N(C(COCc2ccccc2)Cc2ccccc2)CC1 (stereo unspecified)	-6%	?	-17%	12µM*
O=C(NC(=S)NCc1ccc(-c2nc3ccccc3s2)cc1)c1ccco1	12%	185%	4%	15µM*
O=C(CSCc1ccc(Cl)cc1)Nc1ccc2c(c1)OCO2	-13%	-18%	-12%	12µM*
C=CCC[C@@H](Cc1ccc(F)cc1)C(=O)OC[C@@H](Cc1c[nH]c2ccccc12)NC(=O)[C@H](CC=C)CC(=O)N[C@H](CO)Cc1ccccc1	2%	.	.	.
Cn1c(=O)c2c(nc(CN3CCN(c4ccccc4)CC3)n2Cc2c(F)cccc2Cl)n(C)c1=O	3%	?	6%	5.2µM*
Cc1ccc(/C=C2\SC(=O)N(CCNC(=O)C3CSC4(C)CCC(=O)N34)C2=O)cc1 (stereo unspecified)	-3%	?	.	?
COC(=O)c1[nH]c2ccc(Br)cc2c1NC(=O)CN1CCCCC1CCO (stereo unspecified)	-1%	?	16%	5.2µM*
CCOC(=O)C1CCCN(C(=O)Cn2nc(Cc3cccnc3)c3ccccc3c2=O)C1 (stereo unspecified)	7%	.	-11%	7.4µM*
Cc1ccc2c(c1)cc1c(=O)n(CC(=O)NCCN3CCCC3)nc(C)n12	-3%	24%	1%	9.3µM*
O=C(Nc1cccc(C(F)(F)F)c1)C1CCN(S(=O)(=O)c2cccnc2)CC1	27%	-14%	8%	?
Cn1c(=O)c2c(ncn2CCSS(=O)(=O)O)n(C)c1=O	.	.	0%	.
CC(=O)c1cccc(OCC(O)CNCCc2ccc(Cl)cc2)c1 (stereo unspecified)	0%	-23%[0.00184 µM]	0%	15%
COc1ccc(C)cc1S(=O)(=O)N(C)CC(=O)NCc1ccncc1	0%	26%	2%	-6%
SMILES	SARS PLpro yeast	Pf growth 48h	NS1 function inh	Pf growth 96h
S=c1nc(NCc2cccc(Cl)c2)c2ccccc2[nH]1	-1%	?	1%	25%
COc1ccc(N2CC(C(=O)NNC(=O)c3ccc(Br)cc3)CC2=O)c(OC)c1 (stereo unspecified)	.	0%	.	-1%
Cc1cccc(NC(=S)NC2CC3CCCC(C2)N3Cc2ccccc2)c1C (stereo unspecified)	0%	5.9µM*	-2%	1%
CCc1cc(=O)oc2cc(C)cc(OC(C)C(=O)NCc3ccccn3)c12 (stereo unspecified)	4%	3.7µM*	-7%	2.1µM*
CCOc1ccc(NC(=O)Nc2ccc(NC(C)=O)cc2)cc1	-1%	18%	.	38%
O=C1/C(=C\c2c(NCCOCCO)nc3ccccn3c2=O)SC(=S)N1Cc1ccco1	-3%	17%	13%	?
CN1CCN(Cc2nc3c(c(=O)n(C)c(=O)n3C)n2Cc2ccccc2Cl)CC1	.	.	-16%	.
CCN(Cc1ccccc1)C(=O)CCS(=O)(=O)c1ccc2c(c1)n(C)c(=O)c(=O)n2C	-2%	-28%	-6%	3.7µM*
O=C(CCNC(=O)C1CCN(S(=O)(=O)c2ccccc2)CC1)Nc1cccc(C(F)(F)F)c1	8%	0%	-28%	-30%
CCCSc1nnc(CSc2nc(C)cc(C)n2)n1C	4%	-12%	.	10µM*
O=c1c(-c2ccccc2)coc2c(CN3CCCCC3)c(O)ccc12	-6%	?	6%	?
COC(=O)c1ccc(/C=C/c2c(-c3ccsc3)oc3ccc(N4CCOCC4)cc23)cc1	4%	?	22%	13µM*
C=CCn1c(SCC(=O)Nc2cccc3ccccc23)nnc1-c1cnccn1	0%	?	4%	?
COCCN(Cc1ccco1)C(=O)C1CCCN(c2ncnc3c2nc2n3CCCCC2)C1 (stereo unspecified)	2%	?	-5%	4.1µM*
Cc1nn(CC(=O)NCCCN2CCCCC2)c(=O)c2cc(-c3ccccc3)nn12	-1%	17%	1%	4.1µM*
CCOc1ccccc1C(=O)Nc1cc(Cl)ccc1O	-22%	3.3µM*	-86%	.
Cc1nc(-c2ccc(S(=O)(=O)N3CCCN(CCc4ccccc4)CC3)s2)cs1	1%	?	-1%	4.1µM*
CCc1ccccc1NC(=O)NC1CC2CCC(C1)N2Cc1cccs1 (stereo unspecified)	3%	-12%	3%	?
O=C1N=C(N2CCOCC2)SC1=C1CCCCC1	0%	2%	4%	?
O=C1CCCN2N=C(SCC(=O)Nc3ccc(Cl)cc3)SC2=N1	0%	-13%	-11%	10µM*
Nc1nonc1-n1nnc(C(=O)N/N=C/c2ccoc2)c1-c1ccccc1	-1%	18%	8%	?
COc1ccc(CNC(=O)CN(c2ccccc2)S(=O)(=O)c2ccccc2[N+](=O)[O-])cc1	1%	-10%	2%	68%
COc1cccc(-c2nnc3sc(-c4ccccc4)nn23)c1	-3%	?	-9%	3.3µM*
O=C(NC1CCCCCC1)c1cc(S(=O)(=O)N2CCOCC2)ccc1N1CCCCC1	-2%	?	-3%	6.6µM*
CCN(Cc1ccc2c(c1)OCCO2)C(=O)CN1C(=O)NC2(CCCCC2)C1=O	3%	?	.	?
SMILES	SARS PLpro yeast	Pf growth 48h	NS1 function inh	Pf growth 96h
COCC(COS(N)(=O)=O)C(C)C (stereo unspecified)	-7%	26%	-7%	35%
CCCn1c(SCC(=O)Nc2cc(Cl)ccc2Cl)n[nH]c1=O	-2%	?	.	1.2µM*
CSc1ccccc1NC(=O)CCn1c(=O)oc2ccccc21	0%	0%	3%	7%
COc1ccc(-n2c(Cc3cccn3C)nnc2SCC(=O)Nc2ccccc2C)cc1	-2%	.	-2%	6.6µM*
CCc1cc2c(=O)c(Oc3ccccc3F)c(C)oc2c(CN(C)C)c1O	5%	8.3µM*	7%	21%
O=S(=O)(Nc1ccc(Cl)cn1)c1ccc(F)cc1	-7%	-6%	-2%	?
Cc1cc(-c2ccccc2)nc(=O)[nH]1	3%	20%	-19%	6.6µM*

Bioassay records: PubChem BioAssay, National Center for Advancing Translational Sciences (NCATS)
